From PubChem BioAssay (NCATS)
Inconclusive results are not listed. Activity calls are given as the source filed them. Calls come from the whole dose curve; as a rule, active = well fitted cell-killing curve with a large enough effect; inconclusive = small, poorly fitted or top-dose-only effect, or effect the other way; inactive = flat fitted curve, though single readings scatter.

Tests used:
Test in all cases: Primary qHTS to identify gynecologic anti-cancer compounds using libraries of approved drugs and bioactive compounds (AID 1345084); note: nearly all actives have a fitted effect of over 55% in size
Details in all cases: Gynecologic cancer cell panel viability, ATPlite luminescence, 48 h; series mostly up to 57.5 µM
[1] = system: OV90
Method in brief: (§1)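 Five-concentration response, 48 h; readout is ATP-driven luciferase luminescence.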

[2] = system: PA-1
Method in brief: as §1

[3] = system: SKOV3
Method in brief: as §1

[4] = system: Tov-21-G
Method in brief: as §1

[5] = system: Tov112D
Method in brief: as §1
% is set by controls: 0 for no effect and ±100 for the full control effect.

O=C(O)CCc1cccc(O[C@@H]2O[C@H](CO)[C@@H](O)[C@H](O)[C@H]2O)c1O
inactive: Potency [1] | Potency [2] | Potency [3] | Potency [4] | Potency [5]

C[C@H]1[C@H](C)CC[C@]2(C(=O)O)CC[C@]3(C)C(=CC[C@@H]4[C@@]5(C)C[C@@H](O)[C@H](O)[C@@](C)(CO)[C@@H]5CC[C@]43C)[C@H]12
inactive: Potency [1] | Potency [2] | Potency [3] | Potency [4] | Potency [5]

CC(C)C1=CC2=CCC3[C@](C)(CCC[C@@]3(C)C(=O)O)C2CC1=O (stereo not given in full)
inactive: Potency [1] | Potency [2] | Potency [3] | Potency [4] | Potency [5]

OCc1ccccc1O[C@@H]1O[C@H](CO)[C@@H](O)[C@H](O)[C@H]1O
inactive: Potency [1] | Potency [2] | Potency [3] | Potency [4] | Potency [5]

O=C(COc1ccc(Cl)cc1)NC1CCC(NC(=O)COc2ccc(Cl)cc2)CC1 (stereo not given)
inactive: Potency [1] | Potency [2] | Potency [3] | Potency [4] | Potency [5]

N#CCc1ccc(O)cc1O[C@@H]1O[C@H](CO)[C@@H](O)[C@H](O)[C@H]1O
inactive: Potency [1] | Potency [2] | Potency [3] | Potency [4] | Potency [5]

CC(NC(=O)CC(=O)O)c1nc2ccccc2c(=O)[nH]1 (stereo not given)
inactive: Potency [1] | Potency [2] | Potency [3] | Potency [4] | Potency [5]

C=C(C)C(C)C1OC23CC4(CO2)C(CCC2C5(C)CCC(OC6OCC(O)C(OC7OC(CO)C(O)C(OC8OCC(O)C(O)C8O)C7O)C6OC6OC(CO)C(O)C6O)C(C)(C)C5CCC24C)C3C(C)(O)C1OC(C)=O (stereo not given)
inactive: activity change, negative = cytotoxicity [1] -0.379% [at 11.6 µM] | activity change, negative = cytotoxicity [2] -1.12% [at 11.6 µM] | activity change, negative = cytotoxicity [3] 3.59% [at 11.6 µM] | activity change, negative = cytotoxicity [4] 1.52% [at 11.6 µM] | activity change, negative = cytotoxicity [5] 5.61% [at 11.6 µM]

Cc1cccc(-c2[nH]c(CNc3ccccc3F)nc2-c2ccc3ncnn3c2)n1
inactive: Potency [1] | Potency [2] | Potency [3] | Potency [4] | Potency [5]

CC1(C)C(=O)C(C)(C)c2cc(C(=O)Nc3ccc(C(=O)O)cc3)ccc21
inactive: Potency [1] | Potency [2] | Potency [3] | Potency [4] | Potency [5]

CCCCNC(=O)[C@@H]1Cc2ccccc2N1C(=O)[C@@H](N)CC
inactive: Potency [1] | Potency [2] | Potency [3] | Potency [4] | Potency [5]

CN(C)c1cccc(-c2c3c(=O)n(-c4ccccc4Cl)[nH]c3cc(=O)n2C)c1
inactive: Potency [1] | Potency [2] | Potency [3] | Potency [4] | Potency [5]

CC1=CC(=O)OC(C)(CC(C)(O)C(=O)O)C1 (stereo not given)
inactive: Potency [1] | Potency [2] | Potency [3] | Potency [4] | Potency [5]

CC(C)N(C[C@H]1O[C@@H](n2cnc3c(N)ncnc32)[C@H](O)[C@@H]1O)C1CC(CCc2nc3ccc(C(C)(C)C)cc3[nH]2)C1 (stereo not given in full)
inactive: Potency [1] | Potency [2] | Potency [3] | Potency [4] | Potency [5]

C[C@H]1CC[C@@]2(OC1)O[C@H]1CC3C4CC=C5C[C@H](O)C[C@@H](O[C@@H]6O[C@@H](C)[C@H](O)[C@@H](O)[C@H]6O[C@@H]6O[C@@H](C)[C@H](O)[C@@H](O)[C@H]6O)[C@]5(C)C4CC[C@]3(C)[C@H]1[C@@H]2C (stereo not given in full)
inactive: Potency [1] | Potency [2] | Potency [3] | Potency [4] | Potency [5]

C=C1C2=CC(O)C(C)C1(C)CC/C(C)=C/CCC1(C)OC1C2=O (stereo not given)
inactive: Potency [1] | Potency [2] | Potency [3] | Potency [4] | Potency [5]

CO[C@@H]1COCC[C@@H]1N[C@@H]1CC[C@@](C(=O)N2CCc3ncc(C(F)(F)F)cc3C2)(C(C)C)C1
inactive: Potency [1] | Potency [2] | Potency [3] | Potency [4] | Potency [5]

NCCOCCOCCNC(=O)Cc1ccc(Nc2nc(NCc3ccc(F)cc3)nc(NCC3CCCCC3)n2)cc1
inactive: Potency [1] | Potency [2] | Potency [3] | Potency [4] | Potency [5]

O=C1Nc2ccc(O)cc2O[C@H]1O[C@@H]1O[C@H](CO)[C@@H](O)[C@H](O)[C@H]1O
inactive: Potency [1] | Potency [2] | Potency [3] | Potency [4] | Potency [5]

C=C[C@H]1[C@H](O[C@@H]2O[C@H](CO)[C@@H](O)[C@H](O)[C@H]2O)OC=C2C(=O)OCC[C@]21O
inactive: Potency [1] | Potency [2] | Potency [3] | Potency [4] | Potency [5]

C1CCN2CC3C[C@@H](CN4CCCC[C@@H]34)[C@H]2C1
inactive: Potency [1] | Potency [2] | Potency [3] | Potency [4] | Potency [5]

C[C@]12CCC(=O)C=C1[C@@H](O)C[C@@H]1[C@@H]2[C@@H](O)C[C@@]2(C)[C@H]1CC[C@]2(O)C(=O)CO
inactive: Potency [1] | Potency [2] | Potency [3] | Potency [4] | Potency [5]

O=C(O[C@H]1[C@@H]2C[C@@H]3OC[C@@](O)([C@H]2[C@H](O[C@@H]2O[C@H](CO)[C@@H](O)[C@H](O)[C@H]2O)O3)[C@@H]1O)c1ccccc1
inactive: Potency [1] | Potency [2] | Potency [3] | Potency [4] | Potency [5]
